# Data reported in PubChem BioAssay (Tox21).
# Several values for one entry are separate records, joined by “and”; a condition that tells them apart may be missing. Identical values can stand only once. Records with an inconclusive call do not appear. Entries that show only a call come without a potency. A structure can be active in one record and inactive in another. Activity calls are given as the source filed them. Unless noted, the call rests on the fitted dose curve.
# Assays:
# [1] = biological target: Gonadotropin-releasing hormone receptor (Homo sapiens) (UniProt P30968); assay: Human gonadotropin-releasing hormone receptor (GnRHR) small molecule agonists, calcium flux assay in GnRHR-HEK293 cells (AID 1920063); further: nearly all actives have a fitted effect of over 35% in size
# Gonadotropin-releasing hormone receptor (Homo sapiens), sequence (P30968 whole entry, looked up): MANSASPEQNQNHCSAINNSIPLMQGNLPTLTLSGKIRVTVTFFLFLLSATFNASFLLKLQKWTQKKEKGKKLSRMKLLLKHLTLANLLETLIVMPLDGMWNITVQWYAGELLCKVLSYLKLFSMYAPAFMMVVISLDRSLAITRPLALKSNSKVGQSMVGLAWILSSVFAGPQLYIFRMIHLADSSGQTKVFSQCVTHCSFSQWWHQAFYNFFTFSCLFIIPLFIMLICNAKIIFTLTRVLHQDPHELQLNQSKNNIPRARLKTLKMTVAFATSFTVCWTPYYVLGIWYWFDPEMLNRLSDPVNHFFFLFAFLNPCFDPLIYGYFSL
# How it was run: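 Calcium flux, agonist mode, human GnRHR stably integrated in HEK293; dye 1 h at 37 C before compound; Ex/Em=480/540 kinetic read, 3 min; 15 concentrations, triplicate.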
# [2] = biological target: KiSS-1 receptor (Homo sapiens) (UniProt Q969F8); assay: Human kisspeptin (KISS1R) small molecule agonists, calcium flux assay in KISS1R-HEK293 cells (AID 1920064; active means well fitted activation curve with a large enough effect in the repeat runs)
# KiSS-1 receptor (Homo sapiens), sequence (Q969F8 whole entry, looked up): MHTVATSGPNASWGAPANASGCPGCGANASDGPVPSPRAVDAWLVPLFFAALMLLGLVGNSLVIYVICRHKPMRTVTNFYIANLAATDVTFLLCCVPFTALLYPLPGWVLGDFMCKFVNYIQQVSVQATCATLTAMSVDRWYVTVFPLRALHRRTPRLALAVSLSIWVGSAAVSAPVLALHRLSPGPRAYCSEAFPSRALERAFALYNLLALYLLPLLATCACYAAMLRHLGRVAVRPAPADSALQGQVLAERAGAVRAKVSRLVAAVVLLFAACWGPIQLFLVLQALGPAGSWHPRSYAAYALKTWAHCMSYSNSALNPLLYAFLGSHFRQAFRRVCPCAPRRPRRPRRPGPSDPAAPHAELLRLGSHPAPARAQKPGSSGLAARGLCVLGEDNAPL
# How it was run: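 Triplicate 15-concentration series were applied to dye-loaded human KISS1R HEK293 cells, and agonist-evoked calcium fluorescence was captured for 3 min.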
# [3] = G protein-coupled receptor (GPCR) small molecule agonists, calcium flux assay: HEK293 wild type cell line counter screen (AID 1920065)
# How it was run: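 Non-specific calcium responders were flagged by adding DMSO-dissolved compounds to dye-loaded cells and reading 480/540 nm fluorescence each second for 3 min; ATP served as positive control.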
# [4] = p53 small molecule agonists, cell-based qHTS assay (AID 1963582; active means well fitted activation curve with a large enough effect in the signal ratio in the repeat runs, not every such curve was filed as active; the % refers to the signal ratio)
# How it was run: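 Beta-lactamase reporter cells (p53RE-bla) treated with compounds for 16 h at 37 C; FRET substrate, 2 h, room temperature; fluorescence intensity.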
# [5] = cAMP Responsive Elements (CRE) small molecule agonists, cell-based qHTS assay (AID 1963590)
# How it was run: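 Quantitative HTS for CRE agonists: HEK 293T CRE-bla cells, overnight plating, 3 h compound incubation at 37 C/5% CO2, then 2 h room-temperature LiveBLAzer B/G FRET substrate loading.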
# [6] = cAMP Responsive Elements (CRE) small molecule antagonists, cell-based qHTS assay (AID 1963591; active means well fitted inhibition curve with a large enough effect in the signal ratio in the repeat runs, not every such curve was filed as active; the % refers to the signal ratio)
# How it was run: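 Fluorescence intensity from cleaved LiveBLAzer B/G substrate (2 h, room temperature) quantified CRE-bla activity in HEK 293T cells exposed 3 h to compound with 0.25 uM final NKH477.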
# [7] = biological target: 5-hydroxytryptamine receptor 2A (Homo sapiens) (UniProt P28223); assay: 5-hydroxytryptamine receptor 2A (HTR2A) small molecule antagonists, cell-based qHTS assay (AID 1963586); further: nearly all actives have a fitted effect of over 45% in size
# 5-hydroxytryptamine receptor 2A (Homo sapiens), sequence (P28223 whole entry, looked up): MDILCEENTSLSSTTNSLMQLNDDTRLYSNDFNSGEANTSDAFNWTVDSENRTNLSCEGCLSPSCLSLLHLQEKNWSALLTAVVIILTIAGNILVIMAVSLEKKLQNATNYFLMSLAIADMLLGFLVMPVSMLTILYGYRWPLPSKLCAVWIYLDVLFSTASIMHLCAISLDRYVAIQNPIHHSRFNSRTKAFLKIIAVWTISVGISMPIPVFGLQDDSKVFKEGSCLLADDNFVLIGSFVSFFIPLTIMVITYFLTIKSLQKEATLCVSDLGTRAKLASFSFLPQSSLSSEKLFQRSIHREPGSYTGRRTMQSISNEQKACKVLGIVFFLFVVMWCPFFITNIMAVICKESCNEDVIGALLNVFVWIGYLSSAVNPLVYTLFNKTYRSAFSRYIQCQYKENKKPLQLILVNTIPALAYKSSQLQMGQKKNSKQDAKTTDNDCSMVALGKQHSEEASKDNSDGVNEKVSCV
# How it was run: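 CHO cells stably expressing human HTR2A were plated for 18 h at 37 C, then loaded with calcium dye for 1 h. Compounds were preincubated 5 min at room temperature before DOI (4 nM solution) was added. Kinetic fluorescence was read for 3 min.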
# [8] = biological target: 5-hydroxytryptamine receptor 2A (Homo sapiens) (UniProt P28223); assay: 5-hydroxytryptamine receptor 2A (HTR2A) small molecule agonists, cell-based qHTS assay (AID 1963587); further: nearly all actives have a fitted effect of over 30% in size
# How it was run: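 HTR2A-CHO cells, plated 18 h at 37 C/5% CO2, dye-loaded 1 h at 37 C; compounds in DMSO added by pin tool (agonist mode). Intracellular calcium flux read as kinetic fluorescence on FDSS over 2 min at 1 s intervals.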
# [9] = biological target: Muscarinic acetylcholine receptor M1 (Homo sapiens) (UniProt P11229); assay: Cholinergic receptor muscarinic 1 (CHRM1) small molecule agonists, cell-based qHTS assay (AID 1963589); further: nearly all actives have a fitted effect of over 35% in size
# Muscarinic acetylcholine receptor M1 (Homo sapiens), sequence (P11229 whole entry, looked up): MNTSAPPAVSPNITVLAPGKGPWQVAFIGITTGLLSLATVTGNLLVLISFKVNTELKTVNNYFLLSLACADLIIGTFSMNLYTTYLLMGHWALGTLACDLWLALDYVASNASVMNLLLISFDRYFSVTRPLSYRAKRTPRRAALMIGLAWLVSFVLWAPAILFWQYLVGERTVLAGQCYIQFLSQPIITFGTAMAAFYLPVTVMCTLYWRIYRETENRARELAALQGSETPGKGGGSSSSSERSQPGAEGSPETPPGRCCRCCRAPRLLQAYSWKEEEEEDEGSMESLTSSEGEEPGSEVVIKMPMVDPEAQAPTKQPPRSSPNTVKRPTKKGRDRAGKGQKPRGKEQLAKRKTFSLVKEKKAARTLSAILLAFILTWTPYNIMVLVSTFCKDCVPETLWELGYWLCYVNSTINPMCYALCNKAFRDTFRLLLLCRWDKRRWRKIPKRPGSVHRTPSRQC
# How it was run: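 qHTS, 15-point titration, 3 independent runs: compounds pin-transferred onto dye-loaded CHRM1-CHO cells (human M1), calcium fluorescence followed every second to detect agonism.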
# [10] = biological target: Beta-2 adrenergic receptor (Homo sapiens) (UniProt P07550); assay: Adrenergic beta2 receptor (ADRB2) small molecule antagonists, cell-based qHTS assay (AID 1963592); further: nearly all actives have a fitted effect of over 50% in size; further: potency means the concentration at half of the fitted maximal effect
# Beta-2 adrenergic receptor (Homo sapiens), sequence (P07550 whole entry, looked up): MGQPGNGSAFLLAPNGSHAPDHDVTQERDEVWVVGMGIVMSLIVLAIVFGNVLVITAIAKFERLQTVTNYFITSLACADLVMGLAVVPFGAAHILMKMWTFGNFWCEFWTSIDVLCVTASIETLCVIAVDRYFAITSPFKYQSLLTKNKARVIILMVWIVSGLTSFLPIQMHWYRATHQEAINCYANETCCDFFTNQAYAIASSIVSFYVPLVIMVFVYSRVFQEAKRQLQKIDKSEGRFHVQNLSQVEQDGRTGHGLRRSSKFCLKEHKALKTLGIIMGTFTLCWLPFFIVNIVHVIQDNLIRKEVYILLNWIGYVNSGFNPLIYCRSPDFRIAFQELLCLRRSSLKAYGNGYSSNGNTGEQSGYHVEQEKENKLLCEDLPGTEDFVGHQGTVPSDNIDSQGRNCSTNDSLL
# How it was run: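 Assay format: CHO-ADRB2 cells, 18-20hr seeding at 37C/5% CO2, then compound plus 1nM isoproterenol agonist mix for 0.5hr RT. Homogeneous time-resolved fluorescence cAMP detection after 1hr, expressed as 665/615 nm ratio.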
# [11] = p53 small molecule agonists, cell-based qHTS assay with human liver microsomes: qHTS cell viability counter screen (AID 1963579); further: nearly all actives have a fitted effect of over 45% in size
# How it was run: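 Metabolically activated exposure: compounds, human liver microsomes and NADPH (0.5 mg/mL final apiece) were added to p53RE-bla cells seeded 5 h earlier, left 16 h at 37 C, and then assessed for viability by CellTiter-Glo luminescence.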
# [12] = p53 small molecule agonists, cell-based qHTS assay with rat liver microsomes: qHTS cell viability counter screen (AID 1963580); further: nearly all actives have a fitted effect of over 45% in size; further: potency means the concentration at half of the fitted maximal effect
# How it was run: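 Luminescent ATP readout (CellTiter-Glo, 30 min at room temperature) reports viability of p53RE-bla HCT-116 cells after 16 h at 37 C with test compounds under metabolic activation by rat liver microsomes and NADPH at 0.5 mg/mL final each.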
# [13] = p53 small molecule agonists, cell-based qHTS assay: qHTS cell viability counter screen (AID 1963581); further: nearly all actives have a fitted effect of over 45% in size
# How it was run: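 Multiplexed with the reporter read, a CellTiter-Glo step (30 min, room temperature) gauges ATP-based viability of HCT-116 p53RE-bla cells after 16 h compound incubation at 37 C.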
# [14] = biological target: Beta-2 adrenergic receptor (Homo sapiens) (UniProt P07550); assay: Adrenergic beta2 receptor (ADRB2) small molecule agonists, cell-based qHTS assay (AID 1963593);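 further: CHO cells stably overexpressing human ADRB2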
# How it was run: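 CHO cells stably over-expressing ADRB2 were plated overnight at 37C, then dosed with compounds plus a stimulation mix containing 100uM IBMX and 25uM Ro-20-1724 for 0.5hr at room temperature. cAMP was measured by HTRF competition, 1hr.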
# [15] = biological target: D(2) dopamine receptor (Homo sapiens) (UniProt P14416); assay: Dopamine D2 receptor (DRD2) small molecule agonists, cell-based qHTS assay (AID 1963594); further: nearly all actives have a fitted effect of over 35% in size; further: potency means the concentration at half of the fitted maximal effect
# D(2) dopamine receptor (Homo sapiens), sequence (P14416 whole entry, looked up): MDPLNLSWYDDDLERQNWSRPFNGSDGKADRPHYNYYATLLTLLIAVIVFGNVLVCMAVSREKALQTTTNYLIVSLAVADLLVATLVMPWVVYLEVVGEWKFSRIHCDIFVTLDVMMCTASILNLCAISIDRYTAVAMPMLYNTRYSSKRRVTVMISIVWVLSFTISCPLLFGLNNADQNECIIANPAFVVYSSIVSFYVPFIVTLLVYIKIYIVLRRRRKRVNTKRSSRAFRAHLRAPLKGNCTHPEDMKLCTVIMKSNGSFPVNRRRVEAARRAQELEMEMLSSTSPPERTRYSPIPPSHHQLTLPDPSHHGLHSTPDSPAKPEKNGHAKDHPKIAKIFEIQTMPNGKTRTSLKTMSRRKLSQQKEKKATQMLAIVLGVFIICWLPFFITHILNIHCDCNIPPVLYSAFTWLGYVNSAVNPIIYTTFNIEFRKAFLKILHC
# How it was run: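 HEK293 cells stably expressing DRD2 were cultured 24 h at 37 C, then given Ro20-1724 (0.1 mM final) and compounds for 10 min at room temperature. NKH477 (200nM) was then added for 30 min. cAMP was read by HTRF.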
# [16] = biological target: D(2) dopamine receptor (Homo sapiens) (UniProt P14416); assay: Dopamine D2 receptor (DRD2) small molecule antagonists, cell-based qHTS assay (AID 1963595; active means well fitted inhibition curve with a large enough effect in the signal ratio in the repeat runs, with a control signal flat; the % refers to the signal ratio)
# How it was run: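 Stable D2 receptor HEK293 line, 24 h after seeding. Compound preincubated 10 min, then quinpirole (12 nM) with forskolin analogue NKH477 (200 nM), 30 min, room temperature. Detection by time-resolved FRET of cAMP.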
# [17] = biological target: Muscarinic acetylcholine receptor M1 (Homo sapiens) (UniProt P11229); assay: Cholinergic receptor muscarinic 1 (CHRM1) small molecule antagonists, cell-based qHTS assay (AID 1963588); further: nearly all actives have a fitted effect of over 40% in size
# How it was run: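 Compounds were tested at 15 concentrations in three independent runs. Dye-loaded CHRM1-CHO cells were exposed 5 min at room temperature before stimulation by acetylcholine added at 50nM. Intracellular calcium was read kinetically on FDSS for 3 min.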
# [18] = p53 small molecule agonists, cell-based qHTS assay with rat liver microsomes (AID 1963578)
# How it was run: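 Agonist mode in p53RE-bla reporter cells, with compounds co-incubated 16 h at 37 C alongside 0.5 mg/mL rat liver microsomes and 0.5 mg/mL NADPH (final), followed by a 2 h LiveBLAzer detection step.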
# [19] = p53 small molecule agonists, cell-based qHTS assay with human liver microsomes (AID 1963577);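 further: p53 response element beta-lactamase reporter cells with liver microsomes plus NADPH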
# How it was run: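 In this qHTS, p53 response-element beta-lactamase cells receive test compound together with a microsome/NADPH activating system (0.5 mg/mL final each) and are incubated 16 h at 37 C before LiveBLAzer fluorescence detection.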
smiles,measurement,setting,value
CNCCCN1c2ccccc2CCc2ccccc21,Potency,[1],inactive
same,Potency,[2],inactive
same,Potency,[3],inactive
same,Potency,[4],inactive
same,Potency,[5],inactive
same,Potency,[6],inactive
Cc1c(-c2ccc(O)cc2)n(Cc2ccc(OCCN3CCCCCC3)cc2)c2ccc(O)cc12,Potency,[1],inactive
same,Potency,[2],inactive
same,Potency,[3],inactive
same,Potency,[7],inactive
same,Potency,[8],inactive
same,Potency,[9],inactive
same,Potency,[10],inactive
O=C(OCC(O)CO)c1ccccc1Nc1ccnc2cc(Cl)ccc12 (stereo not given),Potency,[1],inactive
same,Potency,[2],inactive
same,Potency,[11],inactive
same,Potency,[12],inactive
same,Potency,[13],inactive
same,Potency,[7],inactive
same,Potency,[8],inactive
same,Potency,[9],inactive
same,Potency,[10],inactive
same,Potency,[14],inactive
same,Potency,[15],inactive
same,Potency,[16],inactive
CN1[C@@H]2CC[C@@H]1CC(OC(=O)C(CO)c1ccccc1)C2 (stereo not given in full),Potency,[1],inactive
same,Potency,[2],inactive
same,Potency,[3],inactive
same,Potency,[5],inactive
same,Potency,[6],inactive
same,Potency,[10],inactive
same,Potency,[15],inactive
same,Potency,[16],inactive
O=C(O)c1cn(C2CC2)c2cc(N3CCNCC3)c(F)cc2c1=O,Potency,[1],inactive
same,Potency,[2],inactive
same,Potency,[3],inactive
same,Potency,[13],inactive
same,Potency,[5],inactive
same,Potency,[6],inactive
same,Potency,[15],inactive
same,Potency,[16],inactive
CN(C)CCCN1c2ccccc2CCc2ccccc21,Potency,[1],inactive
same,Potency,[2],inactive
same,Potency,[3],inactive
same,Potency,[8],inactive
same,Potency,[9],inactive
same,Potency,[6],inactive
same,Potency,[10],29.8 µM (active)
same,Potency,[15],inactive
same,Potency,[16],inactive
O=C1CN(/N=C/c2ccc([N+](=O)[O-])o2)C(=O)N1,Potency,[1],inactive
same,Potency,[2],inactive
same,Potency,[13],inactive
same,Potency,[10],inactive
same,Potency,[14],inactive
same,Potency,[15],inactive and 68.6 µM (active)
same,Potency,[16],inactive
Cc1ccccc1,Potency,[1],inactive
same,Potency,[2],inactive
same,Potency,[3],inactive
same,Potency,[7],inactive
same,Potency,[8],inactive
same,Potency,[17],inactive
same,Potency,[9],inactive
same,Potency,[5],inactive
same,Potency,[6],inactive
same,Potency,[16],inactive
Cc1cnc(C(=O)NCCc2ccc(S(=O)(=O)NC(=O)NC3CCCCC3)cc2)cn1,Potency,[1],inactive
same,Potency,[2],inactive
same,Potency,[3],inactive
same,Potency,[13],inactive
same,Potency,[4],inactive
same,Potency,[6],inactive
same,Potency,[10],inactive
same,Potency,[16],inactive
CN(C)CC[C@@H](c1ccc(Cl)cc1)c1ccccn1,Potency,[1],inactive
same,Potency,[2],inactive
same,Potency,[3],inactive
same,Potency,[13],inactive
same,Potency,[4],inactive
same,Potency,[10],inactive
same,Potency,[15],inactive
same,Potency,[16],inactive
CCCn1cc[n+](C)c1C,Potency,[1],inactive
same,Potency,[2],inactive
same,Potency,[18],inactive
same,Potency,[11],inactive
same,Potency,[12],inactive
same,Potency,[13],inactive
same,Potency,[4],inactive
same,Potency,[7],inactive
same,Potency,[8],inactive
same,Potency,[17],inactive
same,Potency,[9],inactive
same,Potency,[5],inactive
same,Potency,[6],inactive
same,Potency,[14],inactive
same,Potency,[15],inactive
same,Potency,[16],inactive
CN1[C@@H]2CC[C@H]1CC(OC(=O)C(CO)c1ccccc1)C2 (stereo not given in full),Potency,[1],inactive
same,Potency,[2],inactive
same,Potency,[3],inactive
same,Potency,[5],inactive
same,Potency,[6],inactive
same,Potency,[10],inactive
same,Potency,[15],inactive
same,Potency,[16],inactive
O=C(/C=C/c1ccc([N+](=O)[O-])cc1)c1ccccc1,Potency,[1],inactive
same,Potency,[2],inactive
same,Potency,[19],inactive
same,Potency,[18],inactive
same,Potency,[11],inactive
same,Potency,[12],20.5 µM (active)
same,Potency,[13],inactive
same,Potency,[4],inactive
same,Potency,[7],inactive
same,Potency,[8],inactive
same,Potency,[17],inactive
same,Potency,[9],inactive
same,Potency,[10],inactive
same,Potency,[15],inactive
CC(C)c1c(C(=O)Nc2ccccc2)c(-c2ccccc2)c(-c2ccc(F)cc2)n1CC[C@@H](O)C[C@@H](O)CC(=O)O,Potency,[1],inactive
same,Potency,[2],inactive
same,Potency,[3],inactive
same,Potency,[13],inactive
same,Potency,[10],inactive
same,Potency,[15],inactive
same,Potency,[16],inactive
CC1CCCC1,Potency,[1],inactive
same,Potency,[2],inactive
same,Potency,[3],inactive
same,Potency,[7],inactive
same,Potency,[8],inactive
same,Potency,[17],inactive
same,Potency,[9],inactive
same,Potency,[6],inactive
same,Potency,[10],inactive
same,Potency,[15],inactive
CN(C)CCOC(c1ccccc1)c1ccccc1,Potency,[1],inactive
same,Potency,[2],inactive
same,Potency,[3],inactive
same,Potency,[13],inactive
same,Potency,[5],inactive
same,Potency,[6],inactive
same,Potency,[10],inactive
same,Potency,[15],inactive
same,Potency,[16],inactive
O=C(O)CCn1c2c(c3ccccc31)C[C@H](NS(=O)(=O)c1ccc(F)cc1)CC2,Potency,[1],inactive
same,Potency,[2],inactive
same,Potency,[3],inactive
same,Potency,[7],inactive
same,Potency,[8],inactive
same,Potency,[17],inactive
same,Potency,[9],inactive
same,Potency,[5],inactive
same,Potency,[10],inactive
same,Potency,[15],inactive
same,Potency,[16],inactive
COc1c2occc2cc2ccc(=O)oc12,Potency,[1],inactive
same,Potency,[2],inactive
same,Potency,[3],inactive
same,Potency,[4],inactive
same,Potency,[5],inactive
same,Potency,[6],inactive
same,Potency,[10],inactive
same,Potency,[15],inactive
same,Potency,[16],inactive
OCC(O)CO,Potency,[1],inactive
same,Potency,[2],inactive
same,Potency,[3],inactive
same,Potency,[7],inactive
same,Potency,[8],inactive
same,Potency,[9],inactive
same,Potency,[5],inactive
same,Potency,[6],inactive
same,Potency,[10],inactive
same,Potency,[14],inactive
same,Potency,[15],inactive
same,Potency,[16],inactive
CN1CCN(C2=Nc3cc(Cl)ccc3Nc3ccccc32)CC1,Potency,[1],inactive
same,Potency,[2],inactive
same,Potency,[3],inactive
same,Potency,[13],inactive
same,Potency,[5],inactive
same,Potency,[10],inactive
